For eight compounds, growth results are on record in PubChem BioAssay (NCI).

Compounds without any hit were thinned out: in the full panel of roughly 83,000, 20% have a hit.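 Note: values are percent growth. 100 is the growth of untreated cells, values between 100 and 0 indicate rising inhibition; between -100 and 0 indicates cell death.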 A number with no mark means an inactive call. The source made the active and inactive calls. How the source made its calls: active means growth percent below 10; inactive means the rest.

Among the test systems are DU-145 prostate; K-562 leukemia; MALME-3M melanoma; MDA-MB-231 breast; RXF 393 renal; SF-268 CNS; SF-295 CNS; SF-539 CNS; UACC-257 melanoma; M14 melanoma; HCT-15 colon; HT29 colon; SNB-75 CNS; SNB-19 CNS; U251 CNS; PC-3 prostate; SK-MEL-5 melanoma; UACC-62 melanoma; LOX IMVI melanoma; SK-MEL-28 melanoma.
Assay in all cases: NCI-60 one-dose screen, 48 h (100 = growth as untreated, 0 = no growth, -100 = all killed)
What all share (conditions): 10 µM unless noted

Consider `NS(=O)(=O)c1ccc(C(=O)N/N=C(\CS(=O)(=O)c2ccccc2)c2cc3cc(Br)ccc3o2)cc1`, for which the growth in the assay with DU-145 prostate is 101%; with K-562 leukemia, 106%; with MALME-3M melanoma, 90.5%; with MDA-MB-231 breast, 73.7%; in the assay on RXF 393 renal, 74.7%; in the assay on SF-268 CNS it was 73.3%. The growth with SF-295 CNS is 101%; with SF-539 CNS it was 80.6%; with UACC-257 melanoma it was 94.8%; with M14 melanoma, 111%; in the assay with HCT-15 colon, 99.5%; in the assay with HT29 colon, 97.4%. Moreover, the growth in the assay on SNB-75 CNS was 56.1%; with SNB-19 CNS it was 69.9%; in the assay with U251 CNS it was 96.1%; in the assay with PC-3 prostate, 94.4%; in the assay with SK-MEL-5 melanoma, 85.6%; in the assay with UACC-62 melanoma it was 82%. Also, the growth with LOX IMVI melanoma is 94.7%; in the assay on SK-MEL-28 melanoma it was 98.4%.
As for `O=C1NC(=S)S/C1=C\c1cccc([N+](=O)[O-])c1`, the growth was 111% with DU-145 prostate; 68.5% with K-562 leukemia; 153% in the assay with MALME-3M melanoma; 93.8% in the assay on MDA-MB-231 breast; 153% in the assay with RXF 393 renal; 89.9% with SF-268 CNS. In addition, the growth in the assay on SF-295 CNS is 91.3%; in the assay with SF-539 CNS, 88.6%; with UACC-257 melanoma, 88.8%; with M14 melanoma it was 97.4%; in the assay on HCT-15 colon, 93.3%; in the assay on HT29 colon, 109%. The growth in the assay with SNB-75 CNS was 83.8%; in the assay on SNB-19 CNS, 98%; in the assay with U251 CNS it was 92.7%; with PC-3 prostate, 88.1%; in the assay with SK-MEL-5 melanoma it was 89.9%; with UACC-62 melanoma it was 70%. In addition, the figures for the growth in the assay with LOX IMVI melanoma and with SK-MEL-28 melanoma were 88.9% and 112%, respectively.
With `O=C1N/C(=C\c2ccccc2)c2ncccc21`, the growth in the assay with DU-145 prostate was 106%; in the assay on K-562 leukemia, 90.7%; with MALME-3M melanoma it was 95.2%; in the assay on MDA-MB-231 breast it was 94.3%; with RXF 393 renal it was 127%; with SF-268 CNS it was 98.6%. Further, the growth in the assay with SF-295 CNS was 107%; in the assay on SF-539 CNS, 101%; with UACC-257 melanoma, 100%; in the assay with M14 melanoma, 98.5%; with HCT-15 colon it was 101%; in the assay on HT29 colon, 113%. Further, the growth with SNB-75 CNS was 91.8%; in the assay with SNB-19 CNS, 104%; in the assay on U251 CNS, 104%; in the assay on PC-3 prostate, 102%; in the assay with SK-MEL-5 melanoma it was 105%; in the assay with UACC-62 melanoma it was 102%. For the same compound, the growth in the assay with LOX IMVI melanoma was 99.2%; in the assay on SK-MEL-28 melanoma it was 119%.
As to `Cc1cccc2c(=O)c3c(sc12)c(NCCCN)nc1ccccc13`, the growth is -19.8% (active) with DU-145 prostate; -34.6% (active) in the assay with K-562 leukemia; 13.9% in the assay with MALME-3M melanoma; -32.4% (active) in the assay with MDA-MB-231 breast; 31.5% in the assay with RXF 393 renal; 46.2% with SF-268 CNS. Further, the growth with SF-295 CNS is 68%; in the assay with SF-539 CNS, 38.4%; in the assay with UACC-257 melanoma, 81.9%; in the assay with M14 melanoma it was -19.7% (active); in the assay on HCT-15 colon it was -69.2% (active); in the assay on HT29 colon, -52.8% (active). The growth was 19.7% in the assay on SNB-75 CNS; 51.3% in the assay on SNB-19 CNS; 1.33% (active) in the assay with U251 CNS; 34.8% in the assay with PC-3 prostate; 47.3% in the assay on SK-MEL-5 melanoma; 14.2% with UACC-62 melanoma. Moreover, the figures for the growth in the assay with LOX IMVI melanoma and with SK-MEL-28 melanoma were -93.7% (active) and 8.94% (active), respectively.
Turning to `CCCCCCCC/C=C\CCCCCCCCOc1cccc(CC(=O)NCC[N+]2(C)CCCC2)c1`, the growth in the assay with DU-145 prostate was 92.7%; in the assay on K-562 leukemia, 60.2%; with MALME-3M melanoma, 88.9%; in the assay with MDA-MB-231 breast, 81.6%; in the assay on RXF 393 renal, 13%; with SF-268 CNS it was 65.5%. For the same compound, the growth with SF-295 CNS is 96.4%; with SF-539 CNS, 98.8%; in the assay with UACC-257 melanoma, 98.9%; in the assay on M14 melanoma, 89.2%; with HCT-15 colon, 98.7%; with HT29 colon, 38.5%. The growth is 53.3% with SNB-75 CNS; 62.6% with SNB-19 CNS; 53.5% in the assay with U251 CNS; 36.3% in the assay on PC-3 prostate; 94.1% with SK-MEL-5 melanoma; 71.7% with UACC-62 melanoma. The growth in the assay on LOX IMVI melanoma was 87%; in the assay on SK-MEL-28 melanoma, 98.6%.
Regarding `COc1ccc(-c2nc3sccn3c2/C=C/C(=O)c2cc(OC)c(OC)c(OC)c2)cc1OC`, the growth with DU-145 prostate is 6.29% (active); in the assay with K-562 leukemia it was 13.9%; in the assay with MALME-3M melanoma, 37.7%; with MDA-MB-231 breast, 31.7%; with RXF 393 renal, -1.12% (active); in the assay on SF-268 CNS, 28.2%. The growth in the assay on SF-295 CNS was 5.22% (active); with SF-539 CNS it was 24.6%; in the assay with UACC-257 melanoma, 24.5%; in the assay on M14 melanoma, 7.09% (active); in the assay on HCT-15 colon it was 22%; in the assay on HT29 colon it was 4.2% (active). Moreover, the growth with SNB-75 CNS was -8.25% (active); in the assay with SNB-19 CNS it was 28.5%; with U251 CNS, 10%; in the assay with PC-3 prostate it was 22.6%; in the assay with SK-MEL-5 melanoma, 5.76% (active); with UACC-62 melanoma it was 15.3%. For the same compound, the growth with LOX IMVI melanoma was 9.65% (active); in the assay on SK-MEL-28 melanoma, 53.2%.
With `CCCCC(O)Cn1ncc(C(=O)OCC)c1NC(=O)NCc1ccccc1C(F)(F)F` (stereo not given), the growth in the assay on DU-145 prostate was 102%; in the assay on K-562 leukemia, 71.8%; in the assay with MALME-3M melanoma it was 93.2%; in the assay with MDA-MB-231 breast it was 92.2%; in the assay with RXF 393 renal it was 106%; in the assay with SF-268 CNS it was 97.7%. Besides, the growth in the assay with SF-295 CNS is 94.3%; in the assay on SF-539 CNS it was 95.9%; with UACC-257 melanoma it was 93.7%; in the assay with M14 melanoma, 95.2%; in the assay on HCT-15 colon, 98%; in the assay on HT29 colon, 107%. Besides, the growth in the assay on SNB-75 CNS was 92.6%; in the assay on SNB-19 CNS it was 94.4%; in the assay on U251 CNS it was 95.3%; in the assay on PC-3 prostate it was 86.6%; in the assay on SK-MEL-5 melanoma, 95.9%; in the assay with UACC-62 melanoma, 87.6%. Also, the growth in the assay with LOX IMVI melanoma is 98.4%; with SK-MEL-28 melanoma it was 111%.
Consider `CCCCCn1c(=N)n(CC(O)COc2cccc(C)c2)c2ccccc21` (stereo not given), for which the growth is 10.4% in the assay on DU-145 prostate; 6.52% (active) with K-562 leukemia; -6.7% (active) with MALME-3M melanoma; 22.8% in the assay on MDA-MB-231 breast; 15.5% with RXF 393 renal; 25.6% with SF-268 CNS. Also, the growth in the assay on SF-295 CNS is -27.4% (active); in the assay with SF-539 CNS, -14.7% (active); with UACC-257 melanoma, -19.6% (active); in the assay with M14 melanoma, 15.9%; in the assay on HCT-15 colon, 11.1%; in the assay with HT29 colon it was 72.7%. Moreover, the growth in the assay on SNB-75 CNS was 2.13% (active); in the assay with SNB-19 CNS, 20%; with U251 CNS, 1.64% (active); with PC-3 prostate it was 7.46% (active); in the assay on SK-MEL-5 melanoma, -73.3% (active); in the assay on UACC-62 melanoma, 25.7%. The growth in the assay on LOX IMVI melanoma is 13.7%; in the assay on SK-MEL-28 melanoma, 31.2%.
